This note sets out measurements from PubChem BioAssay AID1508602 (The Scripps Research Institute Molecular Screening Center, 2020).

Where “and” joins values, the source holds several entries; their conditions need not be identical. Equal values may be shown once. The whole screen tested about 650,000 compounds, of which about 6,800 (1%) were called active. For the sample, actives were picked, then their nearest neighbours and some compounds at random. Values without a mark were called inactive. Rule as the data show it: active = activation above about 4.9%; inactive = the rest.

Sequence of G-protein coupled receptor 151 (Homo sapiens) (Q8TDV0 whole entry, looked up): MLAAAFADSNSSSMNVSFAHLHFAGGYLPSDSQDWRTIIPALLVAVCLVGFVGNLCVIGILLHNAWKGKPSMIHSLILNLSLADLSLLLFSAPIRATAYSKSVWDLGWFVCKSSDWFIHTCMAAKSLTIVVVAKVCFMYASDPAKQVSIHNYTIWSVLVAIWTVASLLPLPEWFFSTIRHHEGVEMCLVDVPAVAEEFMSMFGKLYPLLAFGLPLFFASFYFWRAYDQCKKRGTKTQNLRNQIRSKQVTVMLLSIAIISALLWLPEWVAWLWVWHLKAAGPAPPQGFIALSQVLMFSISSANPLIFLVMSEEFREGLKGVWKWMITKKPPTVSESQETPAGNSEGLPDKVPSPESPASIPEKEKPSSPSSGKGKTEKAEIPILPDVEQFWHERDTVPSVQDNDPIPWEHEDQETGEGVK

This test addresses G-protein coupled receptor 151 (Homo sapiens) (UniProt Q8TDV0). Nature of the test: activates the human receptor GPR151, primary screen, cell-based, PathHunter beta-arrestin, luminescence (AID 1508602).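 Also: 0% = median of compound wells and 100% = cells with positive control.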 As to conditions: PathHunter beta-arrestin GPR151 cells, at 11.2 µM, stronger effect = higher value.
Consider `COc1cc(/C=C2/NC(=O)N(Cc3ccc(Br)cc3)C2=O)ccc1O`, for which the activation was -0.481%.

Take `Cc1ccc(C)c(CN2CCC(n3nccc3NC(=O)C(C)(C)C)CC2)c1`: the activation is 5.02% (active).

As to `O=C(NCCN1CCOCC1)C(=O)NCC1OCCCN1S(=O)(=O)c1ccccc1` (configuration not stated), the activation was -0.042%.

On to `Cc1cccc(NC(=O)CSc2nc3[nH]ncc3c(=O)[nH]2)c1`, for which the activation was 5.01% (active).

Consider `Cc1cccc(Nc2nnc(SCC(=O)N3CCCC3=O)s2)c1C`, for which the activation was -1.1%.

`COc1ccc(NCN2C(=O)c3cc(Cl)c(Cl)cc3C2=O)cc1`: the activation was -1.71%.

For the compound `Cc1ccc(C)c(NC(=O)CN(c2cccc(C)c2C)S(C)(=O)=O)c1`, the activation is 0.883%.

As for `CCN1C(=O)CC(C(=O)OC)C12CCN(Cc1ccc(OC)c(OC)c1)CC2` (configuration not stated), the activation was 2.97%.

With `O=C(Nc1ccc(S(=O)(=O)Nc2ncccn2)cc1)c1cncc(Br)c1`, the activation is -0.902%.

`Cc1nn(C)c(C)c1-c1nc2ncnc(NCCO)c2[nH]1`: the activation is 7.4% (active).

As to `COC(=O)/C=C1/C(=O)Nc2ccccc21`, the activation is -0.452%.

With `Cc1nnc(SCC(=O)NCc2ccccc2)s1`, the activation was 6.39% (active).

On to `O=C(NCc1ccc(Cl)cc1)C(=O)NC1CCCCCC1`, for which the activation was 1.92%.

Turning to `CC(C)(C)C(=O)CSc1nc2c(sc(=S)n2CCc2ccccc2)c(=O)n1Cc1ccco1`, the activation is -0.941%.

For `COc1ccc(-c2nnc(SCC(=O)Nc3ccc4c(c3)OCCO4)o2)cc1OC`, the activation is 0.0025%.

As to `CCOC(=O)c1sc(=S)n(-c2ccc(Br)cc2)c1N`, the activation is -1.26%.

On to `COc1ccc(NS(=O)(=O)c2cc3c4c(c2)CC(=O)N4CCC3)cc1Cl`, for which the activation is 3.82%.

`COc1ccc2cc(C#N)c(SC)nc2c1`: the activation is 0.673%.

With `CC(=O)c1ccc(NC(=O)c2ccc(CN(c3ccc(C)c(C)c3)S(C)(=O)=O)cc2)cc1`, the activation is 5.09% (active).

With `CCOC(=O)c1cnc2c(OC)cccc2c1Nc1ccc(Oc2ccccc2)cc1`, the activation was -0.414%.

Turning to `COc1cccc(-c2nnc(NC(=O)CSc3ccccc3)o2)c1`, the activation is 9.1% (active).

For `CCc1ccc(-n2c(C)c(C)n3c4c(=O)n(CC)c(=O)n(C)c4nc23)cc1`, the activation was 5.92% (active).

With `CC(Oc1cccc(Cl)c1)C(=O)O/N=C(\N)c1ccncc1` (configuration not stated), the activation is -0.652%.

Turning to `Cc1cccc2cnn(CC(=O)N3CCc4ccccc4C3)c12`, the activation is -2%.

With `CC(C)CC(C(=O)Nc1ccc(Cl)cc1)N1C(=O)c2ccccc2C1=O` (configuration not stated), the activation was -0.915%.

Consider `COc1ccc(N2CCN(C(CNS(=O)(=O)c3c(C)cc(C)cc3C)c3cccnc3)CC2)cc1` (configuration not stated), for which the activation was 0.0567%.

On to `CC(C)NC(=O)C12CCC(C)(C(=O)O1)C2(C)C` (configuration not stated), for which the activation was 0.406%.

For `COc1cc(/C=C/C(=O)O)ccc1OCc1ccccc1F`, the activation was -0.0946%.

In the case of `O=C(CC12CC3CC(CC(C3)C1)C2)Nc1ccc2c(c1)COC2=O`, the activation is -1.36% and 1.16%.

Take `CC(C)CC(NS(=O)(=O)c1ccc2c(c1)oc(=O)n2C)C(=O)N1CCC(C)CC1` (configuration not stated): the activation is -0.109%.

Regarding `COc1ccc2ccccc2c1CN1CCc2nnc(C(C)NC(=O)C(C)C)n2CC1` (configuration not stated), the activation is 1.9%.

Take `O=C(NCCOc1ccccc1)c1cnc(N2CCCC2CO)s1` (configuration not stated): the activation is -3.77%.

Take `CC1=NN(c2cccc(Cl)c2)C(=O)/C1=C/c1ccc(-c2ccc(F)cc2)o1`: the activation is 1.46%.

For `Fc1ccc(Nc2nc3ccccc3n3cnnc23)cc1`, the activation is -0.0284%.

Turning to `O=C(COc1ccc(Br)cc1Cl)NCCO`, the activation was 0.504%.

`Cc1c(C(=O)Nc2nnc(C3CC3)s2)oc2ccc(Br)cc12`: the activation was -0.544%.

For `Cc1csc(COc2ccc(C(=O)NCc3cccs3)cc2)n1`, the activation is -2.02%.

On to `CN1C(=O)c2ccc(N3C(=O)c4cccc([N+](=O)[O-])c4C3=O)cc2C1=O`, for which the activation is 5.16% (active).

For the compound `Cc1cccc(NC(=O)CSc2ncn[nH]2)c1`, the activation was -0.535%.

As to `COc1ccc(/C=N/NC(=O)CN(C)C(=O)c2ccccc2)cc1`, the activation is -1.44%.

In the case of `Cc1cc(C)cc(NC(=O)C(CC(C)C)NS(=O)(=O)c2ccc3c(c2)oc(=O)n3C)c1` (configuration not stated), the activation is 3.86%.

`CCOC(=O)C(C(=O)c1ccccc1)C1(O)C(=O)c2ccccc2C1=O` (configuration not stated): the activation was 6.04% (active).

For the compound `CC/C(Cc1ccccc1)=N\NC(=O)c1ccccc1`, the activation was -1.22%.

As to `COc1cc([N+](=O)[O-])ccc1NC(=S)N1CCN(S(C)(=O)=O)CC1`, the activation was 0.0846%.

For the compound `COc1cccc(-c2nnc(SCC(=O)NCc3ccccc3)o2)c1`, the activation is -0.0263%.

Regarding `CSc1ncc(C(=O)Nc2ccc(F)cc2C)c(C)n1`, the activation is -0.309%.

For `COc1ccc(C(=O)Nc2sc3c(c2C(N)=O)CCCC3)cc1`, the activation is 5.12% (active).

In the case of `CC(C)(C)CC(C)(C)c1ccc(OCC(=O)NNC(=O)c2ccccc2Cl)cc1`, the activation is -0.581%.

Turning to `CCOC(=O)c1cc2cccnc2nc1C`, the activation was 0.721%.

As to `O=C1Cc2cc(S(=O)(=O)Nc3ccc(C(F)(F)F)cc3)cc3c2N1CCC3`, the activation is -0.781%.

Turning to `O=C(Nc1ccc(Cl)c(-c2nc3ccccc3o2)c1)c1cc([N+](=O)[O-])ccc1Cl`, the activation was 0.267%.

As for `COc1cccc(C(=O)Nc2sc3c(c2C(N)=O)CCCCCC3)c1`, the activation was 6.65% (active).

For the compound `COc1cc(Cl)c(CNCc2ccccc2)cc1OC`, the activation was -1.13%.

As to `O=S(=O)(c1cccs1)N1CCc2nc(-c3cccnc3)nc(N3CCCCC3)c2C1`, the activation was 0.747%.

Consider `CCOC(=O)N1CCC(NC(=O)c2ccc(N3CC4CC(C3)c3cccc(=O)n3C4)c(NC(=O)c3ccc(OC)cc3)c2)CC1` (configuration not stated), for which the activation is -1.15%.

For the compound `CCN1CCN(c2cc(Nc3cc(OC)c(OC)c(OC)c3)c3c4c(onc24)-c2ccccc2C3=O)CC1`, the activation is -0.784%.

Turning to `CCC(C)OC(=O)C1=C(C)NC2=C(C(=O)CC(c3ccccc3)C2)C1c1ccccc1OCc1ccccc1` (configuration not stated), the activation is 1.93%.

As to `CCC1(c2ccc(Cl)cc2Cl)NC(=S)N(c2ccc(C)c(C)c2)N1` (configuration not stated), the activation is 6.17% (active).

As for `O=C(NC(c1ccccc1)C(C(=O)c1ccccc1)C(=O)c1ccccc1)OCCc1ccccc1` (configuration not stated), the activation was -0.699%.

Consider `Cc1cc(C)nc(SCC(=O)N/N=C/c2ccc(Cl)cc2Cl)n1`, for which the activation is 0.39%.

Consider `O=C(COc1ccc(Cl)cc1Cl)NCc1nc(-c2ccccc2)no1`, for which the activation is -1.12%.

Regarding `COc1ccc(N2C(=O)CSC2c2cccc(Cl)c2Cl)cc1Cl` (configuration not stated), the activation is 0.734%.

As for `CC(C)(C)c1ccc(C(=O)NCCC(=O)NCCc2ccccc2)cc1`, the activation is 0.46%.

For the compound `Cc1cc(Br)ccc1OCC(=O)N1CCN(C=O)CC1`, the activation was -1.7%.

Consider `CCOC(=O)c1ccc2nc(NC(=O)CSc3nc4ccccc4[nH]3)sc2c1`, for which the activation is 7.06% (active).

As to `COc1cc(/C=C2/C(=N)N3N=C(CC(C)C)SC3=NC2=O)ccc1OC(=O)c1ccc(F)cc1`, the activation is -0.0343%.

In the case of `CCCc1c(C)nc2c(C(=O)NC3CCCCCCC3)c[nH]n2c1=O`, the activation is 1.02%.

For the compound `O=c1sc2sc(=S)sc2s1`, the activation was -0.693%.

With `COc1ccc2c(Cl)c(C(=O)Nc3ccc(N(C)C(C)=O)cc3)sc2c1`, the activation is 0.165%.

Take `O=C1NCCN(Cc2ccc(-c3ccccc3)cc2)C1CC(=O)N1CCCCC1` (configuration not stated): the activation was 12.2% (active).

Regarding `CCC(=O)Nc1cc(C(=O)O)ccc1C`, the activation was 5.86% (active).

In the case of `NC(C(=O)N1CCN(C(=O)Nc2ccc3[nH]ncc3c2)CC1)c1cccc(Br)c1` (configuration not stated), the activation is -1.09%.

Take `O=C(NCc1nc2ccccc2[nH]1)c1ccc2nc(-c3ccccc3)sc2c1`: the activation was -1.41%.

On to `COc1cc(OC)cc(-c2nc3ccccc3c(=O)n2NC(=O)Cc2cccs2)c1`, for which the activation is 1.45%.

For `Cc1ccccc1NC(=O)CCS(=O)(=O)c1ccc2c(c1)OCC(=O)N2`, the activation was -0.0759%.

`CCNc1nc(NCC)nc(C(=O)O)n1`: the activation is -0.247%.

Turning to `Cn1ccnc1SCc1cc(=O)c(OC(=O)c2c(F)cccc2F)co1`, the activation was 3.4%.

For `COc1cc2nc(-c3cccc(C(C)=O)c3)nc(Nc3ccc(N4CCOCC4)cc3)c2cc1OC`, the activation is 5.83% (active).

As for `COC(=O)c1ccc(-c2cnc3ccc(NCCCO)nn23)cc1`, the activation is 0.0841%.

As to `c1ccc2sc(-c3cnc4ccc(NC5CCOCC5)nn34)cc2c1`, the activation is 5.94% (active).

`CCOC(=O)CNC(=O)c1sc2ncn(CC(=O)Nc3ccc(C(C)C)cc3)c(=O)c2c1C`: the activation was -1.34% and -1.19%.

With `NC(=O)C12CC3CC(CC(C3)C1)C2`, the activation is -0.0547%.

Consider `N#Cc1ccc(C(=O)OCC(=O)Nc2ccc3[nH]c(=O)[nH]c3c2)cc1`, for which the activation is 0.615%.

`O=C(CSc1nnnn1-c1ccc(F)cc1)N1CCc2ccccc21`: the activation was -1.53%.

Turning to `CCCCc1ccc(NC(=O)CSc2nnc(C)s2)cc1`, the activation is 0.0157%.

With `O=C(Nc1cccc(Cl)c1)N(C1=NCCC1)c1ccc(Cl)cc1`, the activation is 0.148%.

`C=C(C)CSc1nc2sc3c(c2c(=O)n1-c1ccc(OC)cc1)CC(C)(C)OC3`: the activation was 5.02% (active).
